Most compounds without a hit are left out; they make up all but 19% or so of the library.
TDP1 cell CPT: DT40-hTDP1 cell growth loss with CPT; chicken DT40 Tdp1-/-;hTDP1 cells + 20 nM CPT, ATP luminescence, 48 h; Potency, µM (doses to about 46.2 µM), for inactives: at the highest dose activity change, negative = growth inhibition, hits mostly inhibitors; hit rate 12% among 420,000; note: potency is the fitted concentration of half-maximal effect; nearly all actives have a fitted effect of over 55% in size
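Chicken DT40 Tdp1-/- cells complemented with human TDP1, 400 cells/well, exposed to compounds plus 20 nM camptothecin for at least 48 h at 37 C; viability read as ATP content by CellTiter-Glo luminescence.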
DT40 TDP1 no CPT: qHTS for Inhibitors of human tyrosyl-DNA phosphodiesterase 1 (TDP1): qHTS in cells in absence of CPT; Potency, µM (doses to about 46.2 µM), inactives show top-dose activity change, negative = growth inhibition, actives largely listed as inhibitors; DT40 Tdp1-/- hTDP1 cells, no CPT, ATP luminescence, 48 h; AID 686978, 2013; hit rate 15% among 420,000; note: potency is the fitted concentration of half-maximal effect; nearly all actives have a fitted effect of over 55% in size
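Stably hTDP1-transfected Tdp1-null chicken DT40 cells were treated with library compounds minus camptothecin and grown for at least 48 hr at 37 °C, after which cellular ATP was quantified by luminescence.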
IL1B secr inh: blocks inflammasome-driven IL-1 beta release. hit rate 4.7% among 360,000. AID 743279. activity change, % at 57.5 µM. THP-1 LPS/ATP IL-1B secretion, AlphaLISA, 16 h; hits give low values; in the data active = activity change below about -50%; inconclusive = mostly about -30% to -49%
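THP-1 cells pretreated 1 hr with compounds (up to 57.5 uM final), then stimulated with LPS (250 ng/mL final) plus ATP (1.25 mM final); secreted IL-1B measured by AlphaLISA after 16 hr, decreased signal indicating inhibition.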
HT1080-NT tox: kills 2HG-producing HT-1080-NT fibrosarcoma cells; Potency, µM (doses to about 46.1 µM), for inactives: at the highest dose activity, negative = less viability, actives largely listed as cytotoxic; AID 686970; hit rate 1.6% among 360,000; HT-1080-NT fibrosarcoma viability, CellTiter-Glo ATP luminescence, 48 h;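 note: NT is the 2HG producing partner of a matched IDH1 knockdown line; potency is the fitted concentration of half-maximal effect; 0% = DMSO-treated cells and -100% = media-only wells without cells; nearly all actives have a fitted effect of over 55% in size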
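HT-1080-NT; 750 cells/well; 5% FBS RPMI; 48 h compound, 37 degrees C; CellTiter-Glo luminescence; curve fitting and curve-class assignment.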
HT1080 IDH1KD tx: toxicity to HT-1080 IDH1 knockdown cells (counter line); HT-1080 IDH1 knockdown viability, ATP luminescence, 48 h; Potency, µM (highest dose often 46.1 µM), for the others: at the highest dose activity, negative = toxicity, hits mostly cytotoxic; hit rate 2% among 360,000;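 note: potency is the fitted concentration of half-maximal effect; 0% = DMSO wells and -100% = cell-free medium wells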
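Luminescent ATP read-out (CellTiter-Glo, 10 min at room temperature) after 48 h compound exposure at 37 °C gave viability of IDH1-knockdown HT-1080 cells. Activity was normalised to DMSO and cell-free wells, then fitted as concentration-response curves.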
* = called active by the depositor; ? = inconclusive; / = not tested or not shown; [ ] = another dose, or the depositor's remark. Unless noted, calls come from the whole dose curve; as a rule, active = well fitted curve in the direction sought with a large enough effect; inconclusive = small, poorly fitted or top-dose-only effect, or another doubt; inactive = no such curve, though single readings can be large; an effect the other way counts as inactive or inconclusive. Unless noted, % is set by controls: 0 for no effect and ±100 for the full control effect.

SMILES	TDP1 cell CPT	DT40 TDP1 no CPT	IL1B secr inh	HT1080-NT tox	HT1080 IDH1KD tx
Cc1c(C(=O)NC2CCCCCC2)sc2ncnc(NCC3CCCO3)c12 (stereo unspecified)	-4.0%[9.04 µM]	?	/	/	/
COCCNC(=O)c1ccc(-c2ccc(OC)cc2C)c2ccoc12	?	?	-29.7	-63.5%	-15.9%
Cc1nn(-c2ccccc2)c(Cl)c1/C=C1\C(=O)N(C)C(=S)N1C	?	14.6µM*	-22.7	-1.0%	9.5%
COc1ccc(N2CCN(S(=O)(=O)CCNC(=O)c3cccs3)CC2)cc1	-7.0%	-3.3%	7.3	0.5%	-0.1%
O=C(NCC(c1ccco1)N1CCc2ccccc21)C(=O)Nc1ccccc1F (stereo unspecified)	?	18.4µM*	-6.6	-2.6%	-18.3%
O=C(NC1CC1)c1ccc2c(c1)C1C3CCC(C3)C1C(c1ccccc1)N2 (stereo unspecified)	?	25.9µM*	?	3.6%	3.7%
Cc1ccc(-n2nc3c(c2NC(=O)c2ccc4c(c2)OCO4)CS(=O)(=O)C3)c(C)c1	0.2%	7.6%	?	1.4%	-10.0%
COc1ccc(NC(=O)CCn2c(=O)c3cccn3c3cccnc32)c(OC)c1	?	14.6µM*	/	/	/
CCOc1cc2c3c(c1)C(C)=CC(C)(C)N3C(=O)C2=O	3.26µM*	2.59µM*	67.4	4.61µM*	?
C=CCN(C(=O)c1ccc2c(c1)nnn2C)c1ccccc1	-2.5%	-21.8%	-0.2	17.3%	12.8%
CCOc1cc2c3c(c1)C(C)CC(C)(C)N3C(=O)C2=O (stereo unspecified)	?	18.4µM*	-14.8	4.9%	3.3%
CCOCC(=O)N1CCN(c2cccc(Cl)c2)CC1	-11.0%	?	-5.3	6.1%	9.4%
COc1cccc(NC(=O)c2ccccc2)c1	0.5%	10.3%	-1.5	0.3%	0.8%
COc1ccc(-n2c(-c3ccccc3)nnc2-c2ccc(Cl)cc2)cc1	-11.9%	?	0.0	-1.1%	-5.1%
O=C(O)c1ccc(-n2nc(C(F)(F)F)cc2-c2cccs2)cc1	7.5%	-20.1%	14.6	29.2%	0.0%
Cc1ccc(-c2cc(-c3ccc4c(c3)NC(=O)CO4)nc3c2COc2ccc(C)cc2-3)cc1	?	2.06µM*	/	/	/
CSc1ccc(CN2CCc3c([nH]c4ccccc34)C2)cc1	-29.9%	?	-73.4*	-22.5%	-17.9%
Cc1cc(C)c2nc(N(CCCN(C)C)C(=O)c3ccc4c(c3)CCCC4)sc2c1	20.6µM*	10.3µM*	-77.8*	-15.2%	?
CCOc1ccccc1C(O)C1=CC(=O)c2ccccc2C1=O (stereo unspecified)	?	?	-8.5	1.7%	7.9%
CCOc1ccccc1N1CCN(C(=O)c2ccc(NS(=O)(=O)c3ccc4[nH]c(=O)[nH]c4c3)cc2)CC1	4.4%	-5.6%	-1.4	-4.0%	1.0%
Clc1ccc(-n2ncc3c(NC4CCCC4)ncnc32)cc1	16.4µM*	16.4µM*	/	/	/
CC(OC(=O)c1ccccc1CCc1ccccc1)C(N)=O (stereo unspecified)	?	?	-6.3	-4.2%	-0.4%
COc1cccc(CN2CCCC(c3nc(-c4ccncc4)ncc3-c3ccccc3C)C2)c1O (stereo unspecified)	?	-32.0%	/	/	/
COc1ccc(N2CCN(C(=O)c3ccc(Cn4nc(C)c([N+](=O)[O-])c4C)o3)CC2)cc1	?	13µM*	-12.2	?	-18.8%
CCOC(=O)c1cccc(NC(=O)c2nn(-c3ccc(OC)cc3)c(=O)c3c2c2ccccc2n3C)c1	-1.2%	-18.4%	/	/	/
Cc1cc(NC(=O)CSc2nnc(-c3ccoc3C)o2)no1	?	?	17.9	11.2µM*	6.31µM*
COc1ccccc1Nc1c2c(nc3ccc(NC(=O)c4ccc(OC)c(OC)c4)cc13)CCCC2	23.1µM*	14.6µM*	/	/	/
C=CCOc1ccccc1C(=O)/C=C1/C(=O)Nc2ccccc21	5.8µM*	2.91µM*	?	?	?

High-throughput results: PubChem, National Center for Advancing Translational Sciences (NCATS)
